# Laboratory results from PubChem BioAssay (NCI).
# This is part of a sample that, as a whole, favours compounds with a hit. Of some 83,000 tested, about 20% had one in any assay.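 Growth was measured after 48 h exposure to one concentration of compound in 96-well plates. Values under 10 count as active.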 Unmarked numbers belong to inactive results. The source made the active and inactive calls.
# Legend:
# Assay in all cases: NCI-60 one-dose screen, 48 h (100 = growth as untreated, 0 = no growth, -100 = all killed)
# Conditions in all cases: 10 µM unless noted
# HCT-15 colon = tested on: HCT-15 colon
# HT29 colon = tested on: HT29 colon
# SNB-75 CNS = tested on: SNB-75 CNS
# SNB-19 CNS = tested on: SNB-19 CNS
# U251 CNS = tested on: U251 CNS
# PC-3 prostate = tested on: PC-3 prostate
# SK-MEL-5 melanoma = tested on: SK-MEL-5 melanoma
# UACC-62 melanoma = tested on: UACC-62 melanoma
# LOX IMVI melanoma = tested on: LOX IMVI melanoma
# SK-MEL-28 melanoma = tested on: SK-MEL-28 melanoma
# SK-MEL-2 melanoma = tested on: SK-MEL-2 melanoma
# EKVX NSCLC = tested on: EKVX NSCLC
# SN12C renal = tested on: SN12C renal
# UO-31 renal = tested on: UO-31 renal
# TK-10 renal = tested on: TK-10 renal
# ACHN renal = tested on: ACHN renal
# CAKI-1 renal = tested on: CAKI-1 renal
# A498 renal = tested on: A498 renal
# CCRF-CEM leukemia = tested on: CCRF-CEM leukemia
# MOLT-4 leukemia = tested on: MOLT-4 leukemia
Structure (SMILES),growth (HCT-15 colon),growth (HT29 colon),growth (SNB-75 CNS),growth (SNB-19 CNS),growth (U251 CNS),growth (PC-3 prostate),growth (SK-MEL-5 melanoma),growth (UACC-62 melanoma),growth (LOX IMVI melanoma),growth (SK-MEL-28 melanoma),growth (SK-MEL-2 melanoma),growth (EKVX NSCLC),growth (SN12C renal),growth (UO-31 renal),growth (TK-10 renal),growth (ACHN renal),growth (CAKI-1 renal),growth (A498 renal),growth (CCRF-CEM leukemia),growth (MOLT-4 leukemia)
O=C1/C(=C\c2cccn2Cc2ccccc2)c2ccccc2N1c1c(Cl)cccc1Cl,4.9% (active),52.4%,59.1%,79.7%,74.8%,51.4%,-5.28% (active),42%,88.8%,98.4%,45.7%,38.8%,87.3%,50.2%,22.9%,53.7%,55.8%,72.9%,92.9%,86.6%
C=C(CN=[N+]=[N-])[C@@H]1CC[C@]2(C)[C@H](CC[C@@H]3[C@H]4[C@H]5OC(=O)[C@@]4(CCC5(C)C)CC[C@]32C)[C@@]1(C)CCC#N,87.6% [100 µM],61.7% [100 µM],89.6% [100 µM],90.5% [100 µM],79.6% [100 µM],45.3% [100 µM],41.5% [100 µM],57.7% [100 µM],69.3% [100 µM],98.4% [100 µM],83.4% [100 µM],90.6% [100 µM],76.2% [100 µM],80.2% [100 µM],105% [100 µM],93.9% [100 µM],53.5% [100 µM],85.2% [100 µM],74.6% [100 µM],58% [100 µM]
O=C(N/N=C/c1c(Cl)cccc1Cl)c1cccc(Nc2ccnc(C(F)(F)F)c2)c1,78.5%,96.7%,93.7%,85.7%,89.6%,77%,54.6%,72.5%,83.7%,99.3%,92.2%,74.4%,91%,77.4%,90.8%,87.5%,88%,95.3%,87.8%,88.1%
CNc1cc(C(=O)O)nc(NC)n1,96.4%,104%,90.9%,92.5%,99.8%,94.9%,96.7%,97.8%,99.8%,92.7%,103%,97.1%,95.1%,88.4%,99.2%,99.9%,98.4%,79.7%,100%,101%
COc1ccc(/C=C/C(=C/c2c(O)[nH]c3cc(Br)ccc23)N=O)cc1,113%,114%,113%,109%,105%,104%,103%,102%,90.8%,120%,140%,108%,102%,88.5%,148%,110%,93.1%,93.6%,104%,104%
Cn1cc(-c2nnc(-c3cn(C)c4ncc(Br)cc34)o2)c2ccccc21,53.3%,87.7%,65.8%,87.6%,94.3%,77.2%,80.1%,70.8%,92.3%,91.7%,99.1%,74.1%,88.2%,61.4%,114%,81.4%,45%,86.4%,102%,93.6%
COc1cc(-c2cc(-c3ccc(Nc4ncnc5cc(Cl)ccc45)cc3)nc(N3CCCCC3)n2)cc(OC)c1OC,99.5%,87.7%,108%,100%,98.9%,88.1%,97.7%,95.5%,97.3%,108%,91%,102%,90.9%,80%,111%,96.8%,93.1%,89.5%,107%,90.8%
CCCc1cc2cc(-n3nc(C)c4c3CC(C)(C)CC4=O)cc(NC3CCSCC3)c2c(=O)[nH]1,41.4%,9.23% (active),102%,72%,72.3%,55.2%,70.4%,53.2%,54.8%,68.6%,71.6%,76.4%,39.8%,61%,43.4%,38.5%,68.8%,71.4%,100%,49.8%
N=C(N)c1ccc(-c2ccc(-c3ccc(-c4cccs4)s3)s2)cc1F,84.5%,72.6%,84.8%,91.6%,101%,92.6%,96.7%,97.2%,95.9%,101%,114%,98.8%,92.7%,76.5%,122%,101%,93.6%,0.519% (active),26.8%,91%
CSc1nc(=S)c2nc(SC)n(-c3ccccc3)c2[nH]1,106%,92.3%,94.8%,100%,93.5%,82.3%,98.5%,90.3%,90.9%,108%,83.1%,105%,96.7%,83.9%,96.9%,102%,90.9%,86.6%,82.5%,107%
CCCCCCCCCN(CCCCCCCCC)C(C)C(=O)c1ccc2cc(Br)c3ccccc3c2c1 (stereo not given),47.1%,30.1%,84.5%,92%,70.9%,75.2%,88.5%,92.8%,63.9%,109%,125%,72.6%,79.8%,47.2%,93.7%,85.9%,71.5%,96.8%,60.6%,86%
CCN(CC)CCS(=O)(=O)CCNc1ccnc2cc(Cl)ccc12,10.1%,-21.1% (active),9.48% (active),70%,-4.39% (active),33%,29.5%,29.7%,11.3%,49.5%,15.2%,26.7%,18.5%,-25.6% (active),13.5%,7.29% (active),8.63% (active),-29.1% (active),3.54% (active),-30.1% (active)
CSc1nc2c(c(=O)n1C)C1(C(=O)N(Cc3ccccc3)c3ccccc31)c1c(nc(SC)n(C)c1=O)N2,84%,86.2%,99%,91.5%,77.5%,44.9%,93%,93.6%,101%,104%,80.8%,100%,95.1%,73.9%,113%,77.5%,103%,72.6%,98.8%,99.9%
C=C(C)[C@@H]1CC[C@]2(C)[C@H](CC[C@@H]3[C@@H]([C@@](C)(O)CCC=C(C)C)CC[C@]32C)[C@@]1(C)CCC(=O)N1CCN(C)CC1,-92.8% [100 µM] (active),-70.8% [100 µM] (active),-92.5% [100 µM] (active),-95.3% [100 µM] (active),-78.6% [100 µM] (active),-61.8% [100 µM] (active),-99.1% [100 µM] (active),-95.2% [100 µM] (active),-100% [100 µM] (active),-92.1% [100 µM] (active),-88.5% [100 µM] (active),-66.4% [100 µM] (active),-95.6% [100 µM] (active),-100% [100 µM] (active),-79.3% [100 µM] (active),-100% [100 µM] (active),-90.7% [100 µM] (active),-96% [100 µM] (active),-27.6% [100 µM] (active),-41.2% [100 µM] (active)
O=C1NC(=O)c2cc([N+](=O)[O-])cc3cccc1c23,95.2%,102%,90.2%,100%,82.3%,78.8%,101%,87%,81.5%,108%,107%,94.2%,98.1%,66.4%,107%,103%,84.8%,87.1%,89.8%,115%
